A selection: hits, their analogues and other compounds. The true share with any hit is near 12%.
BAZ2B inh: qHTS Assay for Inhibitors of BAZ2B | AlphaScreen BAZ2B-H3K14Ac peptide displacement | Potency, µM (top dose mostly 114 µM), inactives show at the highest dose activity change, negative = inhibition, usual class: inhibitors | 360,000 compounds, 4.4% hits | AID 504333, 2011; further: on the % scale 0 is the no-effect control and ±100 the full control effect; nearly all actives have a fitted effect of over 60% in size
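Compounds, titrated to a top concentration of 110 uM, were incubated 30 min at room temperature with preformed BAZ2B/acetyl-K14 H3 peptide complex (50 nM each). Proximity signal was measured by AlphaScreen after 20 min with beads.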
HP1b chromo inh: HTS for Inhibitors of HP1-beta Chromodomain Interactions with Methylated Histone Tails; Chromobox protein homolog 1 (Homo sapiens), P83916; AlphaScreen HP1-beta / biotin-H3K9me3 peptide binding; Potency, µM (doses to about 114 µM), for inactives: at the highest dose activity change, negative = inhibition, usual class: inhibitors; 390,000 compounds, 0.56% hits; AID 540317, 2011; further: nearly all actives have a fitted effect of over 70% in size
Target sequence (P83916 whole entry, looked up): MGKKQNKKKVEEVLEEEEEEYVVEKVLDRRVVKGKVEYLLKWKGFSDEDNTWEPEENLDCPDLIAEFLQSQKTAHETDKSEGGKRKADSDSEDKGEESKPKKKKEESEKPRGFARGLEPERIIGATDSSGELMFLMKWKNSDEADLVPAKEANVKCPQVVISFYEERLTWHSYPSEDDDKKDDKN
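AlphaScreen: HP1-beta (50 nM) preformed 30 min with biotin-H3(1-18)K9me3 peptide (50 nM) in PBS pH 7.4, 0.01% Tween-20. Compound added for 30 min at RT, then streptavidin donor/nickel chelate acceptor beads (10 ug/mL) for 30 min.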
G9a block: qHTS Assay for Inhibitors of Histone Lysine Methyltransferase G9a; AID 504332, 2011; G9a H3K9 monomethylation, AlphaScreen, 2 h; 350,000 compounds, 8.8% hits; Histone-lysine N-methyltransferase EHMT2 (Homo sapiens), Q96KQ7; Potency, µM (highest dose often 102 µM), for inactives: top-dose activity, negative = inhibition, actives largely listed as inhibitors; further: on the % scale 0 is the no-effect control and ±100 the full control effect; nearly all actives have a fitted effect of over 75% in size
Target sequence (Q96KQ7 913-1193 limits assumed): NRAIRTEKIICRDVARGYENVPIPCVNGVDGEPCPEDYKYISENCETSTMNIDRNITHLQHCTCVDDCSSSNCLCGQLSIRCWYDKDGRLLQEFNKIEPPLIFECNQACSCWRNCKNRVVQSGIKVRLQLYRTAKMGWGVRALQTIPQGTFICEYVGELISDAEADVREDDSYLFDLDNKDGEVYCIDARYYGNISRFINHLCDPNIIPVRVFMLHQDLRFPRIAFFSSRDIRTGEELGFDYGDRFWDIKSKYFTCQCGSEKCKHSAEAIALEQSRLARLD
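Using a bead-based AlphaScreen, monomethylated H3K9 product from 2 h room-temperature reactions (G9a 20 nM, peptide 500 nM, SAM 20 uM) was detected with 0.5 ug/mL rabbit anti-H3K9me1 antibody.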
JMJD2A Tudor: qHTS Assay for Inhibitors of JMJD2A-Tudor Domain. AlphaScreen JMJD2A-Tudor / H3K4me3 peptide binding. Potency, µM (top dose mostly 114 µM), inactives show at the highest dose activity change, negative = inhibition, actives largely listed as inhibitors. 390,000 compounds, 4.4% hits; further: on the % scale 0 is the no-effect control and ±100 the full control effect; nearly all actives have a fitted effect of over 50% in size
Sfp inh: qHTS Assay for Inhibitors of Bacillus subtilis Sfp phosphopantetheinyl transferase (PPTase). Biochemical Sfp PPTase activity, qHTS. 4'-phosphopantetheinyl transferase ffp (Bacillus subtilis), Q9F4F7. Potency, µM, inactives show largest response in the series, negative = inhibition, hits mostly inhibitors. 310,000 compounds, 3.5% hits;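 further: the enzyme is Sfp with the accession as filed and its product quenches rhodamine fluorescence; 0% = enzyme reaction without inhibitor and -100% = no enzyme wells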
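Buffer: 50 mM Hepes-Na pH 7.6, 10 mM MgCl2, 0.01% Nonidet P-40, 0.01% BSA. Enzyme 15 nM, pre-exposed to compound 15 min; substrates then added and fluorescence change tracked over 30 min.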
* = called active by the depositor; [ ] = another dose, or the depositor's remark. The call rests on the fitted dose curve; in most records, active means well fitted curve in the direction sought with a large enough effect; inconclusive means small, poorly fitted or top-dose-only effect, or another doubt; inactive means no such curve, though single readings can be large; an effect the other way counts as inactive or inconclusive. Potency means the concentration at half of the fitted maximal effect.

Screening COc1ccc(Cl)cc1NC(=O)C1CSC(c2ccncc2)=N1 (stereo not given) returned BAZ2B inh -20%, HP1b chromo inh 19%, G9a block 11µM*, JMJD2A Tudor -14% and Sfp inh inconclusive.
CC1CCCCN1C(=O)COC(=O)c1cccc(NS(=O)(=O)c2ccccc2)c1 (stereo not given) was read as BAZ2B inh -12%, HP1b chromo inh 16%, G9a block 56µM* and JMJD2A Tudor -10%.
Cc1oc(-c2ccc(Cl)cc2)nc1CS(=O)CC(=O)N1CCN(c2cccc(C(F)(F)F)c2)CC1 (stereo not given) was read as BAZ2B inh -5%, HP1b chromo inh 0%, G9a block inconclusive and JMJD2A Tudor inconclusive.
`CCCCn1c(-c2sccc2C)n[nH]c1=S` gave BAZ2B inh -18%, HP1b chromo inh inconclusive, G9a block 7.9µM*, JMJD2A Tudor 4.5µM* and Sfp inh -25%.
For O=C(O)c1cccc(Cn2c(Cl)c(/C=N/NC(=O)c3cc4ccccc4cc3O)sc2=O)c1 the results were BAZ2B inh 25µM*, HP1b chromo inh inconclusive, G9a block 10µM*, JMJD2A Tudor 79µM* and Sfp inh inconclusive.
Screening CC[n+]1c(/C=C2\C=C(C)CC(C)(C)C2)sc2ccccc21 returned BAZ2B inh 56µM*, HP1b chromo inh -35%, G9a block inconclusive, JMJD2A Tudor 40µM* and Sfp inh 11µM*.
CC(C)CN(C(=O)COC(=O)c1cc2c(s1)CCC2)C1CCS(=O)(=O)C1 (stereo not given) was read as BAZ2B inh 56µM*, HP1b chromo inh -12%, G9a block -34%[59 µM], JMJD2A Tudor inconclusive and Sfp inh 1%.
Screening COc1ccc(CCNC(=O)C(NS(=O)(=O)c2ccc3c(c2)CCN3C(C)=O)C(C)C)cc1OC (stereo not given) returned BAZ2B inh -19%, G9a block 40µM* and Sfp inh 15%.
For Cc1c([N+](=O)[O-])c(C(=O)N2CCCC2)nn1C the results were BAZ2B inh -7%, HP1b chromo inh 8%, G9a block 28%[0.501 µM], JMJD2A Tudor -13% and Sfp inh 6%.
For CCN(C(=O)COC(=O)CCOc1ccccc1)c1c(N)n(Cc2ccccc2)c(=O)[nH]c1=O the results were BAZ2B inh -4%, HP1b chromo inh 29%, G9a block 2%[12.7 µM] and JMJD2A Tudor -10%.
For Cc1cnc(NC(=O)CSc2nnc3ncccn23)s1 the results were BAZ2B inh -2%, HP1b chromo inh 22%, G9a block 3%[59 µM], JMJD2A Tudor -2% and Sfp inh 1%.
Screening CCOc1cccc(C2C(C(=O)c3ccco3)=C(O)C(=O)N2c2nnc(C)s2)c1 (stereo not given) returned BAZ2B inh inconclusive, HP1b chromo inh 33%, G9a block inconclusive and JMJD2A Tudor inconclusive.
CCCc1nc(SCc2cccnc2)c2c(=O)n(C)c(=O)n(C)c2n1 was read as BAZ2B inh 0%, HP1b chromo inh 33%, G9a block -43%[59 µM], JMJD2A Tudor -8% and Sfp inh -22%.
For C/C(N)=C(/C#N)C(=O)COC(=O)c1ccc(C#N)cc1 the results were BAZ2B inh inconclusive, HP1b chromo inh 23%, G9a block 22µM*, JMJD2A Tudor -18% and Sfp inh 10%.
`Cc1cc(N/N=C/c2ccc(F)cc2)nc(NCc2ccccc2)n1` gave BAZ2B inh -34%, HP1b chromo inh -5%, JMJD2A Tudor -20% and Sfp inh 16µM*.
`C=CC1=C(C(=O)O)N2C(=O)C(NC(=O)Cc3ccccc3)C2SC1` (stereo not given) gave BAZ2B inh inconclusive, HP1b chromo inh 79µM*, G9a block inconclusive, JMJD2A Tudor 40µM* and Sfp inh inconclusive.
Screening O=C(Nc1ccncc1)OCc1ccccc1 returned BAZ2B inh -3%, HP1b chromo inh 46%, JMJD2A Tudor -5% and Sfp inh -2%.
For CCOC(=O)C1=C(N)N2C(=O)C(C)SC2=C(C(=O)OC)C1c1cccc(OC)c1 (stereo not given) the results were BAZ2B inh -8%, HP1b chromo inh 24%, G9a block 8%, JMJD2A Tudor -22% and Sfp inh -8%.
Screening CCOc1ccc(N2C(=O)/C(=C/c3ccco3)N(C)C2=S)cc1 returned BAZ2B inh -6%, HP1b chromo inh 4%, G9a block 10µM*, JMJD2A Tudor -28% and Sfp inh 40µM*.
For CSc1nc(-c2ccc(N(C)C)cc2)c(C#N)c(=O)n1C the results were BAZ2B inh 31%, HP1b chromo inh 78%, G9a block 11%, JMJD2A Tudor 16% and Sfp inh 9%.
Screening COC(=O)c1ccc(N=Cc2c(-c3ccccc3)[nH][nH]c2=O)cc1 returned BAZ2B inh inconclusive, HP1b chromo inh 14%, G9a block 40µM*, JMJD2A Tudor -5% and Sfp inh 7%.
CCOC(=O)C1CCN(c2cc(C)nc3ccc(OC)cc23)CC1 was read as BAZ2B inh -31%, HP1b chromo inh 13%, G9a block -23%, JMJD2A Tudor -23% and Sfp inh 15%.
CCN(CC)C(=O)c1[nH]cnc1C(=O)NCC(=O)OCc1ccccc1 was read as BAZ2B inh -3%, HP1b chromo inh 54%, G9a block 79µM*, JMJD2A Tudor -17% and Sfp inh 5%.
`O=C(NCc1cccs1)c1noc2c1CCCCC2` gave BAZ2B inh 1%, HP1b chromo inh 8%, G9a block -1%[12.7 µM], JMJD2A Tudor -1% and Sfp inh 9%.
For CCN(CC)c1ccc(C=Nc2cc(C)cc(C)c2)c(O)c1 the results were BAZ2B inh 9%, HP1b chromo inh -4%, G9a block 8.9µM*, JMJD2A Tudor -20% and Sfp inh -2%.
For O=C1C(CCCNC(=S)NCc2ccccc2)NC(=S)N1Cc1ccccc1 (stereo not given) the results were BAZ2B inh inconclusive, HP1b chromo inh -3%, G9a block 50µM*, JMJD2A Tudor -31% and Sfp inh 6%.
`CC(/C=N/Nc1ccc2nncn2n1)=C\c1ccccc1` gave BAZ2B inh inconclusive, HP1b chromo inh 61%, G9a block -31%, JMJD2A Tudor -24% and Sfp inh -16%.
